The target in assay [1] is Cytochrome P450 3A7 (Homo sapiens) (UniProt P24462). Kind of assay: Cytochrome P450 family 3 subfamily A member 7 (CYP3A7) small molecule antagonists: luciferase biochemical qHTS assay (AID 1963596). Also: nearly all actives have a fitted effect of over 40% in size. Also: potency is read from the fitted curve at half-maximal effect. In outline:
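Compounds were screened in qHTS format for interference with CYP3A7 turnover of a proluciferin substrate. Reactions ran 1 h at room temperature after NADPH regeneration solution was added, then luciferin product was detected by luminescence.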
On the technique in general: qHTS replaces the single test concentration by a dilution series.

Assay [2] in a line: Cellular viability qHTS for adrenocortical cancer (ACC) cell line SW-13 (AID 1963989). Also: nearly all actives have a fitted effect of over 65% in size. Also: potency is read from the fitted curve at half-maximal effect.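 As to activity (max response): cells grown in serum-free medium with ITS supplement; % is scaled to controls: 0 for no effect and ±100 for the full control effect.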 Conditions: SW-13 ACC cells viability, CellTiter-Glo, 48 h; activity (max response): hits give low values. In short, it runs like this:
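Viability was read as CellTiter-Glo luminescence after 48 h compound treatment (up to 46 uM final) of SW-13 cells grown serum-free; titration curves were fit with a four-parameter logistic model to give IC50 and efficacy.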

The nature of assay [3]: Cellular viability qHTS for adrenocortical cancer (ACC) cell line NCI-H295R (AID 1963990). Also: nearly all actives have a fitted effect of over 60% in size. Also: potency is read from the fitted curve at half-maximal effect. In short, it runs like this:
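CellTiter-Glo ATP luminescence, read 48 h after compound addition, measured viability of NCI-H295R adrenocortical cells grown serum-free with ITS. Final concentrations spanned up to 46 uM. Data normalized to DMSO and doxorubicin, fitted for IC50 and maximal response.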

The nature of assay [4]: Quantitative highthroughput screen to assess conditional lethalithy of NOMO1 cells grown in RPMI1640 with untreated serum (RPMI+s) (AID 1963876).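 Also: 100% = DMSO wells and 0% = empty wells without cells; nearly all actives have a fitted effect of over 35% in size.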 In short, it runs like this: (§1)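 Each medium arm—HPLM with 10% dialyzed FBS, or RPMI1640 with 5 mM glucose and 10% untreated or dialyzed FBS—was screened against an 11-point, 3-fold compound titration for 48 h at 37 °C, with CellTiter-Glo luminescence as endpoint.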

Assay [5] can be described thus: Quantitative highthroughput screen to assess conditional lethalithy of NOMO1 cells grown in RPMI1640 with dialyzed fetal bovine serum (RPMI+ds) (AID 1963877).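 Also: series mostly up to about 46 µM; 100% = DMSO control wells and 0% = empty wells; nearly all actives have a fitted effect of over 30% in size.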 In short, it runs like this: as §1
Assay [6] is described as follows: Quantitative highthroughput screen to assess conditional lethalithy of NOMO1 cells grown in Human Plasma-Like Medium with dialyzed fetal bovine serum (HPLM+ds) (AID 1963878). Also: nearly all actives have a fitted effect of over 35% in size. Also: potency is read from the fitted curve at half-maximal effect.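 As to viability: 100% = DMSO wells and 0% = empty wells on each plate.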 In short, it runs like this: as §1
Assay [7] is described as follows: Quantitative highthroughput screen to assess conditional lethalithy of P12 Ichikawa cells grown in Human Plasma-Like Medium with dialyzed fetal bovine serum (HPLM+ds) (AID 1963879). Also: nearly all actives have a fitted effect of over 35% in size. Also: potency is read from the fitted curve at half-maximal effect. As to viability: series mostly up to about 46 µM. Conditions: Potency: viability. In outline: as §1
The nature of assay [8]: Quantitative highthroughput screen to assess conditional lethalithy of P12 Ichikawa cells grown in RPMI1640 with dialyzed fetal bovine serum (RPMI+ds) (AID 1963880). Also: nearly all actives have a fitted effect of over 35% in size. Also: potency is read from the fitted curve at half-maximal effect.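 As to viability: 100% = DMSO wells and 0% = empty wells on each plate.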 The following applies: Potency: P12-Ichikawa viability. In short, it runs like this:
as §1

A short description of assay [9]: Quantitative highthroughput screen to assess conditional lethalithy of P12 Ichikawa cells grown in RPMI1640 with untreated serum (RPMI+s) (AID 1963881). Conditions: Potency: viability. In short, it runs like this:
as §1

The nature of assay [10]: Quantitative highthroughput screen to assess conditional lethalithy of SEM cells grown in RPMI1640 with unreated serum (RPMI+s) (AID 1963883). Also: nearly all actives have a fitted effect of over 35% in size. Also: potency is read from the fitted curve at half-maximal effect.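 As to viability: 100% = DMSO wells and 0% = empty wells without cells.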 In short, it runs like this:
as §1

Assay [11] in a line: Quantitative highthroughput screen to assess conditional lethalithy of SEM cells grown in RPMI1640 with dialyzed fetal bovine serum (RPMI+ds) (AID 1963884). Also: nearly all actives have a fitted effect of over 35% in size. Also: potency is read from the fitted curve at half-maximal effect.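 As to viability: series mostly up to about 46 µM; 100% = DMSO control wells and 0% = empty wells without cells.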 In short, it runs like this: as §1
A short description of assay [12]: Quantitative highthroughput screen to assess conditional lethalithy of SEM cells grown in Human Plasma-Like Medium with dialyzed fetal bovine serum (HPLM+ds) (AID 1963882). Also: nearly all actives have a fitted effect of over 35% in size. Also: potency is read from the fitted curve at half-maximal effect. As to viability: series mostly up to about 46 µM. In outline: as §1

Structures are written as SMILES. Values joined by “and” are separate entries in the source; they are usually repeats but may differ in a detail not shown here. Equal values may be shown once. Inconclusive results are not listed. A number with no mark means an inactive call. Active and inactive are the calls of the source. Calls follow the shape of the dose curve; as a rule, active = well fitted curve in the direction sought with a large enough effect; inconclusive = small, poorly fitted or top-dose-only effect, or another doubt; inactive = no such curve, though single readings can be large; an effect the other way counts as inactive or inconclusive.

Chain of Cytochrome P450 3A7 (Homo sapiens) (P24462 whole entry, looked up): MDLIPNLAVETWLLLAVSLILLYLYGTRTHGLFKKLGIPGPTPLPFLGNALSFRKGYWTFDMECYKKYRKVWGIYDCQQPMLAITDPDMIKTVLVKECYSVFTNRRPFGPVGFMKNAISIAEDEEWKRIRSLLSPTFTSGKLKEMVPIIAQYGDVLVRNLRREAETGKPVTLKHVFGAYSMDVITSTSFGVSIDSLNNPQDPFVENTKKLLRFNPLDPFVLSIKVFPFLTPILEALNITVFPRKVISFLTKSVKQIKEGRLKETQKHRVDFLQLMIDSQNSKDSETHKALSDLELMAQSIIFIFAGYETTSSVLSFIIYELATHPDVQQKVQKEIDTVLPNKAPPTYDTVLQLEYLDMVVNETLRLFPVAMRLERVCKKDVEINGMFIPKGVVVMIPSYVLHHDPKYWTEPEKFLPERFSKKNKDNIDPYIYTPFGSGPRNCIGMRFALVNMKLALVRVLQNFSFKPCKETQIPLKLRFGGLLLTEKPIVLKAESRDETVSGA

`CCCc1ncc(C[n+]2ccccc2C)c(N)n1`: the Potency result in assay [1] is “inactive”. Besides, the activity (max response) in assay [2] was -17.3%.
Turning to `CC(C)(C)NCC(O)COc1ccc(NC(=O)NC2CCCCC2)cc1` (stereo not given), the Potency result in [1] and in assay [3] was “inactive” in each case. The activity (max response) in assay [2] was 5.25%.
Consider `O=C(CCCCC(=O)Nc1c(I)cc(I)c(C(=O)O)c1I)Nc1c(I)cc(I)c(C(=O)O)c1I`, for which, in [1], the Potency entry was “inactive”. For the same molecule, in [2], the activity (max response) is 10.3%.
With `Nc1ccn(C2CO[C@H](CO)O2)c(=O)n1` (stereo not given in full), the Potency entry in assay [1], in assay [4], in [5], in assay [6], in [7] and in assay [8] was “inactive” each time. Further, the Potency result in [9], in assay [10] and in assay [11] was “inactive” throughout.
Take `CC(S)C(=O)NCC(=O)O` (stereo not given): the Potency result in [1], in assay [4], in assay [5], in assay [7], in [8] and in [9] was “inactive” in each case. In addition, in assay [3], the Potency result is “inactive”. Besides, in assay [2], the activity (max response) was 6.56% and -5.95%.
`CS(=O)(=O)c1ccc([C@@H](O)[C@@H](CO)NC(=O)C(Cl)Cl)cc1`: the Potency result in [1], in assay [4], in assay [5], in [6], in assay [7] and in [3] was “inactive” throughout.
Take `CCCC(=O)O[C@]1(C(=O)COC(=O)CC)CC[C@H]2[C@@H]3CCC4=CC(=O)CC[C@]4(C)[C@H]3[C@@H](O)C[C@@]21C`: the Potency result in assay [1] and in assay [3] was “inactive” in each case. Besides, the activity (max response) in assay [2] is 8.42%.
On to `O=C(Nc1ccc([N+](=O)[O-])cc1)Nc1ccc([N+](=O)[O-])cc1`, for which the Potency result in assay [1] is “inactive”. In addition, in assay [2], the activity (max response) was 3.91%.
Turning to `Cc1nc(N)nc(N)c1-c1ccc(Cl)c(Cl)c1`, the Potency entry in assay [1] was “inactive”. The Potency in assay [2] was 0.231 µM (active).
Take `CCc1ccc(C(=O)C(C)CN2CCCCC2)cc1` (stereo not given): the Potency in [1] is 30.9 µM (active). Moreover, the activity (max response) in assay [2] is -7.06%.
As for `COc1ccc(C=CC(=O)Nc2ccccc2C(=O)O)cc1OC`, the Potency entry in assay [1], in [5], in assay [7], in [8], in assay [9] and in assay [12] was “inactive” each time. Besides, the Potency result in assay [10] is “inactive”.
As for `O=C(NCCO[N+](=O)[O-])c1cccnc1`, the Potency result in [1], in assay [4], in [7], in assay [8], in [9] and in assay [12] was “inactive” each time. Also, the Potency entry in assay [10], in assay [11] and in assay [3] was “inactive” in each case. The activity (max response) in assay [2] was 2.63% and 5.13%.
Turning to `COc1c(N2C[C@@H]3CCCN[C@H]3C2)c(F)cc2c(=O)c(C(=O)O)cn(C3CC3)c12`, the Potency result in assay [1] is “inactive”. Further, the activity (max response) in assay [2] was -9.27%.
The corresponding values for `CC1CC(OC(=O)C(O)c2ccccc2)CC(C)(C)N1C` (stereo not given) are “inactive” and 2.77%.
As for `CSc1cccc(Nc2ncc3cc(-c4c(Cl)cccc4Cl)c(=O)n(C)c3n2)c1`, the Potency entry in [1], in [5], in [6], in assay [7], in assay [9] and in [3] was “inactive” each time.
Take `O=c1[nH]cc(F)c(=O)[nH]1`: in assay [1], the Potency result was “inactive”. For the same molecule, the Potency is 10.5 µM (active) in [6]; 8.33 µM (active) in [7]; 10.5 µM (active) in [8]; 9.35 µM (active) in assay [12]; 9.35 µM (active) in [10]; 10.5 µM (active) in assay [11].
As to `Cn1c(=O)c2c(ncn2CC(=O)O)n(C)c1=O`, in assay [1], the Potency result was “inactive”. In addition, the activity (max response) in assay [2] is 9.83%.
`NNc1nncc2ccccc12`: the Potency entry in [1], in assay [4], in assay [5], in assay [6], in assay [7] and in [8] was “inactive” throughout. In addition, the Potency entry in assay [9], in [12] and in [3] was “inactive” each time.
`CCOc1cc(C(=O)Nc2ccc(Cl)c(-c3nc4ccccc4[nH]3)c2)cc(OCC)c1OCC`: the Potency entry in [1], in [7] and in assay [3] was “inactive” throughout.
`N[C@@H](CSCCCO)C(=O)O`: the Potency entry in [1] is “inactive”. For the same molecule, the activity (max response) in assay [2] is 14.2%.
The corresponding values for `C[C@H](CN1CCCC1)C(=O)c1ccc(C(F)(F)F)cc1` are “inactive” and -1.72%.
Take `CN(C)CCCO[C@@H]1[C@H]2OC(C)(C)O[C@H]2O[C@@H]1C(O)CO` (stereo not given in full): the Potency result in assay [1] and in assay [3] was “inactive” each time. Also, the activity (max response) in assay [2] was 7.54%.
On to `CO[C@@H]1[C@@H](O[C@@H]2O[C@H](C)[C@@H](O[C@H]3C[C@@](C)(O)[C@@H](O)[C@H](C)O3)[C@H](N(C)C)[C@H]2O)[C@@H](CC=O)C[C@@H](C)[C@@H](O[C@@H]2CC[C@H](N(C)C)[C@@H](C)O2)/C=C/C=C/C[C@@H](C)OC(=O)C[C@H]1OC(C)=O`, for which the Potency entry in assay [1] and in assay [3] was “inactive” throughout. Besides, the activity (max response) in assay [2] was -1.59%.
As for `Nc1ccn([C@@H]2O[C@H](CO)[C@@H](O)C2(F)F)c(=O)n1`, in assay [1], the Potency entry was “inactive”. For the same molecule, the activity (max response) in assay [2] was -35% and -42.2%. Also, the Potency in [3] was 2.06 µM (active) and 794 nM (active).

(Values after PubChem BioAssay (NCATS).)
